Among the data in PubChem BioAssay (EPA / NIEHS) are AC50 and outcome values, retold here.

Activity calls are given as the source filed them. How the source made its calls: active means hit-call score of the fitted dose curve at least 0.9, where 1 is the maximum; inconclusive means response in the unintended direction; inactive means score below 0.9.

The assay in a line: Tanguay_ZF_120hpf_ActivityScore_legacy: (Legacy) Oregon State University Tanguay Lab 120 Hour Post-fertilization zebrafish Assay Score for Activity (AID 2283742).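 On AC50: static exposure from 6 hpf until 120 hpf at 28 °C.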 The procedure: Tanguay_ZF_120hpf_legacy is a whole embryo, multiplexed endpoint assay using zebrafish larvae exposed for 120 hours post fertilization on a 96-well plate.Tanguay_ZF_120hpf_ActivityScore_legacy is one of one assay component(s) measured or calculated from the Tanguay_ZF_120hpf_legacy assay. It is designed to make measurements of developmental malformations and mortality as detected with brightfield microscopy and combines scoring from 18 other assay components measuring more specific morphologies.Data from the assay component Tanguay_ZF_120hpf_ActivityScore_legacy was analyzed into 1 assay endpoints. This assay endpoint, Tanguay_ZF_120hpf_ActivityScore_legacy, was analyzed in the positive analysis fitting direction relative to DMSO as the negative control and baseline of activity. Using a type of morphology reporter, gain-of-signal activity can be used to understand changes in developmentals as they relate to the whole embryo. To generalize the intended target to other relatable targets, this assay endpoint is annotated to the zebrafish development intended target family, where the subfamily is embryonic morphogenesis and mortality.
Zebrafish husbandry: Tropical 5D wild-type adult zebrafish were housed in at an approximate density of 1000 per 100 gallon tank at the Sinnhuber Aquatic Research Laboratory, Oregon State University, Corvallis, OR. Each tank was kept at standard laboratory conditions of 28C on a 14-h light/10-h dark photoperiod in fish water consisting of reverse osmosis water supplemented with a commercially available salt (Instant Ocean). Spawning funnels were placed into the tanks the night prior, and embryos were collected and staged. To increase bioavailability, the chorion was enzymatically removed using pronase (63.6mg/ml, >/= 3.5U/mg, Sigma-Aldrich: P5147) at 4 hours post fertilization (hpf) using a custom automated dechorionator.Chemical exposures: Six hpf dechorionated embryos were placed 1 embryo per well in a 96-well plate prefilled with 90 ul of EM using automated embryo placement systems (AEPS). Ten microliters of each row of dilution plate 2 was added to 2 exposure plates. The final DMSO concentration used was 0.64% (vol/vol). Thirty-two embryos were also exposed to 5uM trimethyltin chloride (positive control). Plates were sealed to prevent evaporation and foil covered to reduce light exposure and kept in a 28C incubator. Embryos were statically exposed until 120 hpf. At 24 hpf, embryos were assessed for photomotor response using a custom photomotor response analysis tool (PRAT) and for developmental toxicity endpoints (MO24: mortality at 24 hpf, DP: developmental progression, SM: spontaneous movement, and NC: notochord distortion). At 120 hpf, locomotor activity was measured using Viewpoint Zebralab and assessed for 18 endpoints. Zebrafish acquisition and analysis program (ZAAP), a custom program designed to inventory, acquire, and manage zebrafish data, was used to collect developmental endpoints as either present or absent (i.e., binary responses were recorded). If mortality occurred for an embryo (at either 24 or 120 hpf), the non-mortality endpoints were not measured.
As for `CCc1c(C(=O)NN2CCCCC2)nn(-c2ccc(Cl)cc2Cl)c1-c1ccc(Br)cc1`, the AC50 (in general, the concentration at which the activity in the assay is half-maximal) was 39.9 µM (active).
For the molecule `CC1=C(/C=C/C(C)=C/C=C/C(C)=C/CO)C(C)(C)CCC1`, the molecule was called inactive.
Turning to `Cc1cccc(C)c1O`, the molecule was classed as inactive.
On to `COC(=O)c1ccc(O)cc1`, for which the result was inactive.
Take `CC(C)(C)c1cc(O)c(C(C)(C)C)cc1O`: the AC50 is 40.5 µM (active).
As for `Clc1cc(Cl)c(Cl)cc1Cl`, the molecule was called inactive.
Turning to `CCOC(=O)C(C)(C)Oc1ccc(Cl)cc1`, the AC50 is 37.7 µM (active).
On to `Cc1cccc([N+](=O)[O-])c1C`, for which the result was inactive.
In the case of `CCCCCCCCCCCCCCCCCC(=O)O`, the molecule was classed as inactive.
Turning to `C[Si]1(C)O[Si](C)(C)O[Si](C)(C)O[Si](C)(C)O1`, the molecule was called inactive.
As for `CC(=O)Oc1ccccc1C(=O)O`, the molecule was classed as inactive.
As for `Nc1ccccc1N`, the molecule was called inactive.
Turning to `Cc1nc(-c2ccc3c(c2)CCN(CCC2CCC(NC(=O)/C=C/c4ccc(F)cc4)CC2)CC3)no1` (stereo not given), the outcome was inactive.
Same read-out and setting: for `CCCCCCCCCCC` the value was “inactive”; for `NCCO`, “inactive”.
`CC(CO)OC(C)CO` (stereo not given) (tested in a mixture with another compound): the call was inactive.
Regarding `CCCCC(CC)COC(=O)CC(C(=O)OCC(CC)CCCC)S(=O)(=O)O` (stereo not given), the molecule was called inactive.
As for `NS(=O)(=O)c1cc2c(cc1Cl)NCNS2(=O)=O`, the molecule was called inactive.
Take `CCOC(=O)CCC(=O)OCC`: the call was inactive.
Consider `Cc1cccc(Nc2cc(Cl)nc(SCC(=O)O)n2)c1C`, for which the molecule was called inactive.
Still for that read-out and setting: for `CCCCCCCCCCCCCCCC` the value was “inactive”; for `CCCCCCCCCCCC(=O)OC`, “inactive”.
In the case of `O=c1[nH]cc(F)c(=O)[nH]1`, the molecule was classed as inactive.
For the molecule `C1CCC(SSC2CCCCC2)CC1`, the call was inactive.
For `COCCOCCOC`, the molecule was called inactive.
Take `COCCOC[C@H](CC1(C(=O)NC2CCC(C(=O)O)CC2)CCCC1)C(=O)Oc1ccc2c(c1)CCC2` (stereo not given in full): the molecule was classed as inactive.
In the case of `CC=Cc1ccc(O)c(OC)c1`, the outcome was inactive.
As to `CCCCN(CCCC)CCCC`, the result was inactive.
Regarding `Cc1nc(C)nc(N2C[C@@H](C)N(c3ccnc([C@@H](C)O)n3)[C@@H](C)C2)n1`, the molecule was classed as inactive.
`Cc1ccc(C)c(O)c1C`: the molecule was classed as inactive.
In the case of `O=C(O)CCCCC(=O)O`, the call was inactive.
With `CCCCCC(=O)O`, the call was inactive.
Take `CCCCCCC(=O)OCC`: the molecule was classed as inactive.
For the molecule `CC(=O)OCCOCCOCCOC(C)=O`, the call was inactive.
On to `Cc1cc(=O)[nH]c(=S)[nH]1`, for which the outcome was inactive.
The same measure, in the same setting: for `CNC(=O)[C@H]1O[C@@H](n2cnc3c(NCc4cc(Cl)ccc4OCc4cc(C)no4)ncnc32)[C@H](O)[C@@H]1N` the value was “inactive”.
In the case of `CNCc1cc(F)ccc1Oc1ccc(Cl)c(Cl)c1`, the molecule was classed as inactive.
The same measure, in the same setting: then `Cc1ccc(C)c(C)c1`, with “inactive”; and `O=c1c(O)c(-c2ccc(O)c(O)c2)oc2cc(O)cc(O)c12`, with “inactive”; and `Nc1ccc2c(c1)C(=O)c1ccccc1C2=O`, with “inactive”.
